Data on one compound can be found in ChEMBL document CHEMBL1961873, “Compounds: GSK PKIS; Assays: Nanosyn kinase panel” (2012).

Experiment [1] addresses Protein kinase C gamma type (Homo sapiens) (UniProt P05129). As to conditions: at 1 µM.
The target of experiment [2] is T1, Protein kinase C iota type (Homo sapiens) (UniProt P41743).
T1 sequence (whole entry): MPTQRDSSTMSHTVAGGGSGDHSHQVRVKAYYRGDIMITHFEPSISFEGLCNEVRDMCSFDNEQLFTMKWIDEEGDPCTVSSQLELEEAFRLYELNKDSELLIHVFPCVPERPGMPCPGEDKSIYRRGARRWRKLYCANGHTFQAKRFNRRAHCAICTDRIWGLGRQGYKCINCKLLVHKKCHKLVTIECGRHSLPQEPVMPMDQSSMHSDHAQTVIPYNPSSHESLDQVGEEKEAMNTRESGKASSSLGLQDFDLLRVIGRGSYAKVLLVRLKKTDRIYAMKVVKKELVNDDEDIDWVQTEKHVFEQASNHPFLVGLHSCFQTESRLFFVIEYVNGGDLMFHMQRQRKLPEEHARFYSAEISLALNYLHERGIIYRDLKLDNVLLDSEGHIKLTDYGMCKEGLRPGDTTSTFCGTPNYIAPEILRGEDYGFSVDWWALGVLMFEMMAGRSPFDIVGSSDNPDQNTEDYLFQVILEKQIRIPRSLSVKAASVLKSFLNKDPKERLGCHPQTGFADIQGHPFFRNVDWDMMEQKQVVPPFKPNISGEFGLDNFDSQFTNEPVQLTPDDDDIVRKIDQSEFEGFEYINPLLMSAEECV
Conditions: at 0.1 µM.

For experiment [3], the target named is T1, Protein kinase C iota type (Homo sapiens). Conditions: at 1 µM.
Experiment [4] deals with Protein kinase C theta type (Homo sapiens) (UniProt Q04759). Conditions: at 0.1 µM.
The target is the same in experiment [5]. Conditions: at 1 µM.
Experiment [6] concerns the target Protein kinase C beta type (Homo sapiens) (UniProt P05771). Conditions: at 0.1 µM.
The target is the same in experiment [7]. Conditions: at 1 µM.
Experiment [8] addresses T2, Serine/threonine-protein kinase D1 (Homo sapiens) (UniProt Q15139).
T2 sequence (whole entry): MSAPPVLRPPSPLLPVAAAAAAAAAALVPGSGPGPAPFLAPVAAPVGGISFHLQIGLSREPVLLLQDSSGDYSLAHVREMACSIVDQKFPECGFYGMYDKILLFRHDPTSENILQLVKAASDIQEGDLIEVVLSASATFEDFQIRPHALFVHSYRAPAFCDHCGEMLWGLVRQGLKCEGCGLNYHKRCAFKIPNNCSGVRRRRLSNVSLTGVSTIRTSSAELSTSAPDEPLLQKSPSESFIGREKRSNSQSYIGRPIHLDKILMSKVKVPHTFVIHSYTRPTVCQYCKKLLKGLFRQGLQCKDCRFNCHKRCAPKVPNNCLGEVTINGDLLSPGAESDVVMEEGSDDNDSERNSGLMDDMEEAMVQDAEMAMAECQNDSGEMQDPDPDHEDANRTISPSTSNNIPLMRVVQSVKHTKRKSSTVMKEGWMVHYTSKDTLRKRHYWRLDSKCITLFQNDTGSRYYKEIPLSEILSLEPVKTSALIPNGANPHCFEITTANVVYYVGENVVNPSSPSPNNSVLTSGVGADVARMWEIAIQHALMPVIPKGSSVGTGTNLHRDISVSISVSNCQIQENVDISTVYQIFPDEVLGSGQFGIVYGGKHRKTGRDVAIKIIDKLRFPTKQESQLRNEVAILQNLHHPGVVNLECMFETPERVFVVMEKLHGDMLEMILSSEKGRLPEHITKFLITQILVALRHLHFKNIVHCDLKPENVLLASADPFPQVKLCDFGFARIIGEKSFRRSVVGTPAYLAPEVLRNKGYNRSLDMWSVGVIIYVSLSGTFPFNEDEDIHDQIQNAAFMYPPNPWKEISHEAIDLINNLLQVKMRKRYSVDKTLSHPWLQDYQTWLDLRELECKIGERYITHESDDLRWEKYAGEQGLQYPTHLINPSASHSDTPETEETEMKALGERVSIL
Conditions: at 0.1 µM.

Experiment [9] addresses T2, Serine/threonine-protein kinase D1 (Homo sapiens). As to conditions: at 1 µM.
Experiment [10] addresses T3, Serine/threonine-protein kinase D2 (Homo sapiens) (UniProt Q9BZL6).
T3 sequence (whole entry): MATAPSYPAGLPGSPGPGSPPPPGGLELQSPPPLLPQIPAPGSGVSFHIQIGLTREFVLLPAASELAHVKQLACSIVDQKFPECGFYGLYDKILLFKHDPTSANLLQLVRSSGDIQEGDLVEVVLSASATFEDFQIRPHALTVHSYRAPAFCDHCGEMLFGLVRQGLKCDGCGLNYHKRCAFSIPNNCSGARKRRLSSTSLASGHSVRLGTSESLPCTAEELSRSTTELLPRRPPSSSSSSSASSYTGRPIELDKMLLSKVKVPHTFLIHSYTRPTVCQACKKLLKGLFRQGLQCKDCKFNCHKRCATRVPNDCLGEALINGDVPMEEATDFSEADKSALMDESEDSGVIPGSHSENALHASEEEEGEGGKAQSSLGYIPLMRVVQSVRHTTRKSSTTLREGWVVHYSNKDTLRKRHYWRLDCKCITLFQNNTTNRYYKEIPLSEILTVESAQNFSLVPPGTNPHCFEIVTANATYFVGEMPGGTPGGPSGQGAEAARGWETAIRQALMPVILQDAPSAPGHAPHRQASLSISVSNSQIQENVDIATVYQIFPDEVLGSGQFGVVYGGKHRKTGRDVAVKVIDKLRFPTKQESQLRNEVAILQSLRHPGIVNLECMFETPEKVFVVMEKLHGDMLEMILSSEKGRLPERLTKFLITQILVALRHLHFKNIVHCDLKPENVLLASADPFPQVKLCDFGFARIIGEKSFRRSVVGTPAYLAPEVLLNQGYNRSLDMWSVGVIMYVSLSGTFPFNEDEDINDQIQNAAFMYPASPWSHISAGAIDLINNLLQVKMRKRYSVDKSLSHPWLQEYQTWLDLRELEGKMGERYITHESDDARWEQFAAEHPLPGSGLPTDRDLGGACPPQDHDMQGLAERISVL
Conditions: at 0.1 µM.

Experiment [11] concerns the target T3, Serine/threonine-protein kinase D2 (Homo sapiens). Conditions: at 1 µM.
For experiment [12], the target named is T4, Serine/threonine-protein kinase D3 (Homo sapiens) (UniProt O94806).
T4 sequence (whole entry): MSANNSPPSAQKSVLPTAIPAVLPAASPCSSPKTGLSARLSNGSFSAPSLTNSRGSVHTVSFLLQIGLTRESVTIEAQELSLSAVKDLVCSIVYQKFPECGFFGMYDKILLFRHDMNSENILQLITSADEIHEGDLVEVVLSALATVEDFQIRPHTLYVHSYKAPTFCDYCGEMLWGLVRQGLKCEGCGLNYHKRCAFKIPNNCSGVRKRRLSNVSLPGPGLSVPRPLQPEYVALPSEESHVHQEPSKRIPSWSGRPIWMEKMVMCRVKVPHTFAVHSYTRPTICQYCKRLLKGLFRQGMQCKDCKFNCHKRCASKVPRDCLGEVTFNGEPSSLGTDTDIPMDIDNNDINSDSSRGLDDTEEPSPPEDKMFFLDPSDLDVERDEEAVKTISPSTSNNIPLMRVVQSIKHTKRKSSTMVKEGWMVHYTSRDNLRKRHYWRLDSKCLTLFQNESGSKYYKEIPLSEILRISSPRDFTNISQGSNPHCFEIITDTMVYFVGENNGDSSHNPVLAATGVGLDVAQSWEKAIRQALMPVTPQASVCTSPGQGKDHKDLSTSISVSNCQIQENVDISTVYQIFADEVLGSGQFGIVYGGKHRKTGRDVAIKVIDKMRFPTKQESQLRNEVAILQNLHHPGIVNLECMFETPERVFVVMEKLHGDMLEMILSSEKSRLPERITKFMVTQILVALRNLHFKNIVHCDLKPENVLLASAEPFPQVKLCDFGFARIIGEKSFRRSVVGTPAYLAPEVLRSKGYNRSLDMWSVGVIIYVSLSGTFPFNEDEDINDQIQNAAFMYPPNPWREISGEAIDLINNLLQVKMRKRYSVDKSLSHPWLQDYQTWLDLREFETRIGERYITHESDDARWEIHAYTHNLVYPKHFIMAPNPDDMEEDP
Conditions: at 0.1 µM.

Experiment [13] has as its target T4, Serine/threonine-protein kinase D3 (Homo sapiens). As to conditions: at 1 µM.
In experiment [14] the target is T5, cGMP-dependent protein kinase 1 (Homo sapiens) (UniProt Q13976).
T5 sequence (whole entry): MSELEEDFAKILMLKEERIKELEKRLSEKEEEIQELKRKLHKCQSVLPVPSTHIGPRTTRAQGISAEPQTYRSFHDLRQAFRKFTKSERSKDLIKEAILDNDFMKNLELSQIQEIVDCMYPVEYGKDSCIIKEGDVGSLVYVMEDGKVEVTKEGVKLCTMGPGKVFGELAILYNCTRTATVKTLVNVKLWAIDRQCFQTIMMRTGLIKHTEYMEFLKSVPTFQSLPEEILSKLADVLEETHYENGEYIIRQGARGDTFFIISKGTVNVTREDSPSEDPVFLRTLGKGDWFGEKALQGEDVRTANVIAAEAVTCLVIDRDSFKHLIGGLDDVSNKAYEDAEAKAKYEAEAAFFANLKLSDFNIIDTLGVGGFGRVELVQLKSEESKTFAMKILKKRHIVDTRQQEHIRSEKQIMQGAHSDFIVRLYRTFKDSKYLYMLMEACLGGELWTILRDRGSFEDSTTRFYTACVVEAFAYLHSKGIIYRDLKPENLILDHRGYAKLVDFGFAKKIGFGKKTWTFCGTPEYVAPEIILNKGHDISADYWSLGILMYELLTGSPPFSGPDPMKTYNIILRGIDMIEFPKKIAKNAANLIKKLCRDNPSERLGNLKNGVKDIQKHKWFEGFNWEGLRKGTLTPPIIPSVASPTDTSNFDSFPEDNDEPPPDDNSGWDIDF
Conditions: at 0.1 µM.

Experiment [15] addresses T5, cGMP-dependent protein kinase 1 (Homo sapiens). Conditions: at 1 µM.
Experiment [16] addresses T6, cGMP-dependent protein kinase 2 (Homo sapiens) (UniProt Q13237).
T6 sequence (whole entry): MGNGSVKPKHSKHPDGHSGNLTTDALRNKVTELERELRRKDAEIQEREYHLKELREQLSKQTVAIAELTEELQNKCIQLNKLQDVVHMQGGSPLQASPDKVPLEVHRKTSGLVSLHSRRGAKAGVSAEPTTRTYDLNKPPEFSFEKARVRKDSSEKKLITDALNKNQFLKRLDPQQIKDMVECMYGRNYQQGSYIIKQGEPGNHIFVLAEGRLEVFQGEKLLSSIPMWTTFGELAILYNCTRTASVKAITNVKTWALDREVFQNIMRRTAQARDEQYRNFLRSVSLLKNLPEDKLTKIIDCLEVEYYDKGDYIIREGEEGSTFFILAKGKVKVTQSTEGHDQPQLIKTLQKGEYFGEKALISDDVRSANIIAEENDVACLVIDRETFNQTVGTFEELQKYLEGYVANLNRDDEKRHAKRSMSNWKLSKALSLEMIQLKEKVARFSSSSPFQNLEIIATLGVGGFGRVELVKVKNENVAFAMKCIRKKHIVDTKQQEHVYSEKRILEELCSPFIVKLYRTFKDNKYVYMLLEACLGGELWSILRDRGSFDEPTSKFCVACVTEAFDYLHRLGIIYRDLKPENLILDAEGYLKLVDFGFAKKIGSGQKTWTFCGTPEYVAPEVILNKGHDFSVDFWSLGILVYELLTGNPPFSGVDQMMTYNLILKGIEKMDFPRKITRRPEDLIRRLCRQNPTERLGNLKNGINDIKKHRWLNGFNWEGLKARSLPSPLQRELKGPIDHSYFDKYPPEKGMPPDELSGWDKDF
Conditions: at 0.1 µM.

Experiment [17] has as its target T6, cGMP-dependent protein kinase 2 (Homo sapiens). Conditions: at 1 µM.
Experiment [18] deals with T7, cAMP-dependent protein kinase catalytic subunit PRKX (Homo sapiens) (UniProt P51817).
T7 sequence (whole entry): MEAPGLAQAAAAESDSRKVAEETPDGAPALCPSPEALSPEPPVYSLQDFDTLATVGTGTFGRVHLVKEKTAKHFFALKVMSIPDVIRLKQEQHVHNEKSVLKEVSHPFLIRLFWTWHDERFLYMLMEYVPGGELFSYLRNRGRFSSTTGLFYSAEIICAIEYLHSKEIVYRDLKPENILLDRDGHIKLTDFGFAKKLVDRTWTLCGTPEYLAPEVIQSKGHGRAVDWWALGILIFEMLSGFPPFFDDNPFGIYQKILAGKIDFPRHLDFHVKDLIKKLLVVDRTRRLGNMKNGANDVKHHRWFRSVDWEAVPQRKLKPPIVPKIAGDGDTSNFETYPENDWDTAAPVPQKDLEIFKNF
Conditions: at 0.1 µM.

The target in experiment [19] is T7, cAMP-dependent protein kinase catalytic subunit PRKX (Homo sapiens). As to conditions: at 1 µM.
The target in experiment [20] is Rho-associated protein kinase 1 (Homo sapiens) (UniProt Q13464). As to conditions: at 0.1 µM.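 Note: values are mean percent inhibition of ROCK1.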
Rho-associated protein kinase 1 (Homo sapiens), sequence (Q13464 2-1354 limits assumed): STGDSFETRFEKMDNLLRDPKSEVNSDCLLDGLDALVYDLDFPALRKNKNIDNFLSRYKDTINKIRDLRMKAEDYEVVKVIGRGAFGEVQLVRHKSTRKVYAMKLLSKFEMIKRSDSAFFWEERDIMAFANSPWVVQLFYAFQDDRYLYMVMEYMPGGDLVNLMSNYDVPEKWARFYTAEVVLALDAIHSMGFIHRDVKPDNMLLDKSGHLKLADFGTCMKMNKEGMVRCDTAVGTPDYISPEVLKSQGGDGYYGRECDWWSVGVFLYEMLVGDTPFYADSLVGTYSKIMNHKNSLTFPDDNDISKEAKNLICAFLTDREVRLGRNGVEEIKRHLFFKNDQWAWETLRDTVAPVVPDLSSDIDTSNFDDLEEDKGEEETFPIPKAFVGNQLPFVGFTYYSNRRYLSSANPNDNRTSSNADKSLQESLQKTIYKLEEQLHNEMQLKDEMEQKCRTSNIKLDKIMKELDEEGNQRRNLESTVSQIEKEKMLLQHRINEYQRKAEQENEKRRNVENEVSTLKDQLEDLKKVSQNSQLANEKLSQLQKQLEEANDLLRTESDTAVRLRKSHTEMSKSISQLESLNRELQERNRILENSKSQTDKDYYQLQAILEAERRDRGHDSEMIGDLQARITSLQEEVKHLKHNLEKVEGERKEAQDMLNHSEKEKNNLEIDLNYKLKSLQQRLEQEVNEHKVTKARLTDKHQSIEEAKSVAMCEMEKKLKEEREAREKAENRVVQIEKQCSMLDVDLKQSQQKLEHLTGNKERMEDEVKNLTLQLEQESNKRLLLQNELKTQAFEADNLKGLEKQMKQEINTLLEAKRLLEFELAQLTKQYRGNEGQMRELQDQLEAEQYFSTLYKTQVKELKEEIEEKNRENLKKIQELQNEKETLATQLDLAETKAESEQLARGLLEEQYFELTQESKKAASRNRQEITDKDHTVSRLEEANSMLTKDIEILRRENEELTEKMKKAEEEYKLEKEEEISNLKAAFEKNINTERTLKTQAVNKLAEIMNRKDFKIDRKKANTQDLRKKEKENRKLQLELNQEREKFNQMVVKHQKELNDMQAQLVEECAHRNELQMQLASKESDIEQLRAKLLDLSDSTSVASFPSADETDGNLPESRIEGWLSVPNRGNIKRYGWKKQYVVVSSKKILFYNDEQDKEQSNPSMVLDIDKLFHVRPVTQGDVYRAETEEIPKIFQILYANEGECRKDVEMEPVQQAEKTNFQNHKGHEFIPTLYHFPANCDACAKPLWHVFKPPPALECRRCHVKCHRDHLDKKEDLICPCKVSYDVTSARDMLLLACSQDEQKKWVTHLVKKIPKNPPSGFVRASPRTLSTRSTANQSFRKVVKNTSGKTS

Protein kinase C theta type (Homo sapiens), sequence (Q04759 whole entry, looked up): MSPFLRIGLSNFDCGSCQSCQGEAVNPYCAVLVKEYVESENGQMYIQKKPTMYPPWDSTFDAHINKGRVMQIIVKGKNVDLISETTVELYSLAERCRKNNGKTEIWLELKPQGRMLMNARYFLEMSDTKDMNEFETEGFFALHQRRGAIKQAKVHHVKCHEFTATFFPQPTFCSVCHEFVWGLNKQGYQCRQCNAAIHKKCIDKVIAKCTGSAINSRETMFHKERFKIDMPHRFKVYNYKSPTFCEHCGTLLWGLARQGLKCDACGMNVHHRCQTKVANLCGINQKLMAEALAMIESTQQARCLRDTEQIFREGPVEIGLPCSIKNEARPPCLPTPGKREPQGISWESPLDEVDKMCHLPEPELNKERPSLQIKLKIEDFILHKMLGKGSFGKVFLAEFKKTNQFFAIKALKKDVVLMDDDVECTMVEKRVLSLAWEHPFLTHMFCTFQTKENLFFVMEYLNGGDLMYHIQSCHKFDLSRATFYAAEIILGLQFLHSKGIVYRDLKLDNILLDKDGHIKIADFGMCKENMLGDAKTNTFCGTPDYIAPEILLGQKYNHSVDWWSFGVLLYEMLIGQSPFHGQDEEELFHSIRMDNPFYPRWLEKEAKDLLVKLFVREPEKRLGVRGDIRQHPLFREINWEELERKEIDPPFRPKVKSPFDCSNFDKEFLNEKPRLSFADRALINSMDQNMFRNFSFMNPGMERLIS
Protein kinase C beta type (Homo sapiens), sequence (P05771 2-671 limits assumed): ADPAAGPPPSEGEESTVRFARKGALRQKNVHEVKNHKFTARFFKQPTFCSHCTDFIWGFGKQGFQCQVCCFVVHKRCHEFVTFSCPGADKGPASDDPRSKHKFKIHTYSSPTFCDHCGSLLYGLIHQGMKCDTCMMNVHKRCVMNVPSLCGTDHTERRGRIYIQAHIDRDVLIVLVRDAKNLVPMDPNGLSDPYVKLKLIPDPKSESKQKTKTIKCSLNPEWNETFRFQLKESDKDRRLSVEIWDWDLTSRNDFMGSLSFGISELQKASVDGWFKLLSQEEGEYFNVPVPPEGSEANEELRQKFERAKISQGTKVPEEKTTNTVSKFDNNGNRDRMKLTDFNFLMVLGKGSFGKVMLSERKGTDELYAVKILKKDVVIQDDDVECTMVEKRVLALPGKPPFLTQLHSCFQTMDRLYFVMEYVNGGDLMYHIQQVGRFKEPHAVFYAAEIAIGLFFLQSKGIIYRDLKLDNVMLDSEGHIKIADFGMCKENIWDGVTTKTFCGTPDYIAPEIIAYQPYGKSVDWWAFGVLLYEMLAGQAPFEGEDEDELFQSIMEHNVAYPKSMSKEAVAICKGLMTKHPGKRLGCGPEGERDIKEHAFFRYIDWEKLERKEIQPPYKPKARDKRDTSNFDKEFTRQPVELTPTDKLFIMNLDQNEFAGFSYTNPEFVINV

The inhibition is the drop in the measured response relative to a control, in per cent. For `COc1cc(C)c(N(C)C(=O)CN(C)C)cc1Nc1nc(Nc2cccc(F)c2C(N)=O)c2cc[nH]c2n1`, the inhibition in [1] was 0.07%; in experiment [2], 0.9%; in experiment [3], 1.43%; in experiment [4], -0.27%; in [5] it was -0.14%; in [6], 0.9%. Moreover, the inhibition in experiment [7] is 0.92%; in [8] it was -1.96%; in experiment [9] it was -0.45%; in experiment [10], -2.04%; in experiment [11], -0.62%; in experiment [12], -1.31%. For the same compound, the inhibition in [13] worked out at 0.06%; in experiment [14], 0.67%; in experiment [15], 3.77%; in experiment [16], 2.1%; in experiment [17] it was 2.31%; in experiment [18], 0.78%. The results for the inhibition in experiment [19] and in experiment [20] were -0.64% and 0.77%, respectively.
